One assay deals with Albumin (Bos taurus) (UniProt P02769). Put plainly: bovine serum albumin binders on microarray, profiling panel, artefact control for SMM control protein annotation, biochemical, small-molecule microarray, Alexa647 label, 635/667 nm fluorescence (AID 1118).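 Further: score merges 667 nm emission intensity and signal-to-noise per printed compound spot.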 The following applies: BSA-A647 binding, fluorescence 635 nm, higher = more signal.
Assay [1] can be described thus: small-molecule microarray binders of probe aXIP, primary screen, biochemical, NeuroSMM set, 635/667 nm fluorescence (AID 1119).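 Further: probe is the protein aXip251-270 applied at 1 µg/mL to compound-printed slides; binding of probe to printed compounds measured as 667 nm fluorescence plus signal to noise.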 The note with it: higher = more signal, called active from +8 up or from −8 down.
A short description of assay [2]: small-molecule binders of probe aNOTCH3, primary screen, biochemical, small-molecule microarray, 635/667 nm fluorescence (AID 1120).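 Further: probe is a biotin-tagged antibody raised against NOTCH3 rather than NOTCH3 protein; score merges spot fluorescence near 667 nm with spot signal to noise.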 The note with it: higher = more signal.
Assay [3] in a line: small-molecule binders of probe aNOTCH2, primary screen, biochemical, small-molecule microarray, 635/667 nm fluorescence (AID 1121).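 Further: score merges feature fluorescence read at 667 nm with its signal to noise.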 The following applies: higher = more signal.
For assay [4], the target named is Carbonic anhydrase 2 (Homo sapiens) (UniProt P00918). Put plainly: CAII small-molecule binders, profiling panel, biochemical, small-molecule microarray, Alexa647-labelled CAII (AID 1122). The following applies: CAII-A647 binding fluorescence, higher = more signal.
Assay [5] can be described thus: COS7 lysate on small-molecule microarray, probe aHis, 635 nm (AID 1123).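 Further: z-score combines 667nm fluorescence intensity with signal-to-noise per printed compound spot.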 The following applies: COS7 cell lysate, fluorescence, higher = more signal.
A short description of assay [6]: compound binding in COS7 lysate, probe aLAP1, primary screen, cell lysate, small-molecule microarray (AID 1124).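 Further: lysate comes from COS7 cells expressing LAP1 and is applied at 0.3 µg/mL; score merges spot fluorescence near 667 nm with signal-to-noise over triplicate slides.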 The following applies: probe aLAP1, fluorescence, higher = more signal.
The test system of the next assay is Sam68 (KHDRBS1). Briefly: Sam68 small-molecule binders, primary screen, biochemical, small-molecule microarray, 635 nm fluorescence (AID 1125).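 Further: score merges 667 nm channel intensity with signal to noise over triplicate slides.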 The following applies: small-molecule microarray binding, higher = more signal.
The test system of assay [7] is Chordin-like protein 2 (CHRDL2). Briefly: CHRDL2 small-molecule binders, primary screen, biochemical, small-molecule microarray, 635 nm fluorescence (AID 1126).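 Further: printed compound slides probed with Chrdl2 protein at 4 µg/mL for 1 h at 4 C; score merges 667 nm emission intensity with signal to noise over three replicate slides.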 The following applies: small-molecule microarray binding, fluorescence 635 nm; higher = more signal.
Assay [8] concerns the target Concanavalin-A (Canavalia ensiformis) (UniProt P02866). Put plainly: ConA small-molecule binders, primary screen, artefact control for SMM control protein annotation, biochemical, small-molecule microarray, Alexa647 label, 635 nm (AID 1127).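 Further: z combines 667 nm emission intensity with signal-to-noise across three replicate slides.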 The following applies: ConA-A647 binding fluorescence, higher = more signal.
Assay [9] in a line: anti-His antibody binders, primary screen, artefact control for SMM control protein annotation, biochemical, small-molecule microarray, 635 nm fluorescence (AID 1128).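 Further: score merges feature fluorescence with signal-to-noise for each printed compound spot.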 The following applies: anti-His Alexa647 antibody binding, higher = more signal.
Assay [10] concerns Human papillomavirus type 1a E7 protein (residues 1-88). Put plainly: HPV1a E7 small-molecule binders, primary screen, biochemical, small-molecule microarray, residues 1-88, 635 nm (AID 1129). The following applies: small-molecule microarray binding, fluorescence 635 nm; higher = more signal.
The target of assay [11] is Focal adhesion kinase 1 (Homo sapiens) (UniProt Q05397). Put plainly: small-molecule microarray binders of FAK, primary screen, biochemical, 635/667 nm fluorescence, BSA, DTT (AID 1130).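 Further: composite of spot emission at 667 nm and signal to noise over triplicate slides.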 The note with it: PTK2 binding, 635 nm fluorescence, higher = more signal.
For assay [12], the system named is Fibrinogen (Alexa647-labelled). Put plainly: fibrinogen binders on compound microarrays, profiling panel, artefact control for SMM control-protein annotation, biochemical, small-molecule microarray, 635/667 nm fluorescence (AID 1131).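 Further: z-score merges 667 nm fluorescence with per-spot signal-to-noise over triplicate slides.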 The following applies: fibrinogen-A647 binding fluorescence, higher = more signal.
In assay [13] the target is Follistatin (Homo sapiens) (UniProt P19883). Put plainly: follistatin binders on small-molecule microarrays, primary screen, biochemical, small-molecule microarray, 635/667 nm fluorescence (AID 1132). The note with it: FST binding, 635 nm fluorescence, higher = more signal.
Assay [14] has as its target Fibroblast growth factor 2 (Homo sapiens) (UniProt P09038). Briefly: FGF2 binders on small-molecule microarrays, primary screen, biochemical, small-molecule microarray, 635/667 nm fluorescence (AID 1133). The following applies: small-molecule microarray binding, FGF2, fluorescence 635/667; higher = more signal.
The nature of assay [15]: mitochondrial membrane potential change in A549 cells, profiling panel, cell-based, JC-1 fluorescence, basal, 24 h, 100 nL (AID 1138).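 Further: A549 lung adenocarcinoma cells under basal conditions with no added stimulus; test concentration not given here.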 The note with it: higher = more signal.
Another assay deals with Lefty1. Put plainly: Lefty1 binders on small-molecule microarrays, primary screen, biochemical, small-molecule microarray, 635/667 nm fluorescence (AID 1139). The following applies: small-molecule microarray binding, fluorescence 635/667; higher = more signal.
Assay [16] deals with wheat germ agglutinin (Triticum aestivum), Alexa647-labelled. Briefly: wheat germ agglutinin binders on compound microarrays, profiling panel, artefact control for SMM control-protein annotation, biochemical, small-molecule microarray, 635/667 nm fluorescence (AID 1140).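 Further: score merges 667 nm feature emission with signal to noise over triplicate slides.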 The note with it: WGA-A647 binding, 635 nm fluorescence, higher = more signal.
Assay [17] deals with Luciferin 4-monooxygenase (Photinus pyralis) (UniProt P08659). Put plainly: firefly luciferase enzyme inhibitors, primary screen, biochemical, luminescence, purified enzyme, 2006 set (AID 1141).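 Further: cell-free assay with purified firefly luciferase at 100 ng per well in PBS; test concentration not given here.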 The following applies: SteadyGlo luminescence, 30 min, higher = more signal, called active from +8 up or from −8 down.

The source made the active and inactive calls.

Follistatin (Homo sapiens), sequence (P19883 whole entry, looked up): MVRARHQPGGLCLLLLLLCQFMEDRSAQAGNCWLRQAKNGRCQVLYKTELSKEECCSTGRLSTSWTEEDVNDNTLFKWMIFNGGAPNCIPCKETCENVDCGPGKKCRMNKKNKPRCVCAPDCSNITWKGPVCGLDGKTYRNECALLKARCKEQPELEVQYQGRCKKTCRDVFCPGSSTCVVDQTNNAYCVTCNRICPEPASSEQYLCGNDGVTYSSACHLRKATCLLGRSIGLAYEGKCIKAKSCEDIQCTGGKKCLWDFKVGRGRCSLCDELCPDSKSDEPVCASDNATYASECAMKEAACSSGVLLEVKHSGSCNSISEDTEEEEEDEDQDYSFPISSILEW
Luciferin 4-monooxygenase (Photinus pyralis), sequence (P08659 whole entry, looked up): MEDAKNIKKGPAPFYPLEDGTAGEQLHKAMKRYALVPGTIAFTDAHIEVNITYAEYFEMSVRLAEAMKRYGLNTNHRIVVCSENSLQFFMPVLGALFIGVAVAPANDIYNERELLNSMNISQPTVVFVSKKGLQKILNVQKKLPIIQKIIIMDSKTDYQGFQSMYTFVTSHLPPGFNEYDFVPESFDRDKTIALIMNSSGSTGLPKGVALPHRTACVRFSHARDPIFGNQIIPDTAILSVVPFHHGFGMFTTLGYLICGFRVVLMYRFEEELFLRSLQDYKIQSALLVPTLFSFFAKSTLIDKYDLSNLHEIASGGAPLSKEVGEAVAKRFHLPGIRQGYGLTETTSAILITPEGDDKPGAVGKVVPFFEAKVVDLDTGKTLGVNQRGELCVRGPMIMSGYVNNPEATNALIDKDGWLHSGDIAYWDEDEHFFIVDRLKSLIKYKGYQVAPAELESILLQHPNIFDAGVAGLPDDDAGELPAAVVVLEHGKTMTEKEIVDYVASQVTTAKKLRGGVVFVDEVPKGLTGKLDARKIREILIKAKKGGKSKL
Focal adhesion kinase 1 (Homo sapiens), sequence (Q05397 whole entry, looked up): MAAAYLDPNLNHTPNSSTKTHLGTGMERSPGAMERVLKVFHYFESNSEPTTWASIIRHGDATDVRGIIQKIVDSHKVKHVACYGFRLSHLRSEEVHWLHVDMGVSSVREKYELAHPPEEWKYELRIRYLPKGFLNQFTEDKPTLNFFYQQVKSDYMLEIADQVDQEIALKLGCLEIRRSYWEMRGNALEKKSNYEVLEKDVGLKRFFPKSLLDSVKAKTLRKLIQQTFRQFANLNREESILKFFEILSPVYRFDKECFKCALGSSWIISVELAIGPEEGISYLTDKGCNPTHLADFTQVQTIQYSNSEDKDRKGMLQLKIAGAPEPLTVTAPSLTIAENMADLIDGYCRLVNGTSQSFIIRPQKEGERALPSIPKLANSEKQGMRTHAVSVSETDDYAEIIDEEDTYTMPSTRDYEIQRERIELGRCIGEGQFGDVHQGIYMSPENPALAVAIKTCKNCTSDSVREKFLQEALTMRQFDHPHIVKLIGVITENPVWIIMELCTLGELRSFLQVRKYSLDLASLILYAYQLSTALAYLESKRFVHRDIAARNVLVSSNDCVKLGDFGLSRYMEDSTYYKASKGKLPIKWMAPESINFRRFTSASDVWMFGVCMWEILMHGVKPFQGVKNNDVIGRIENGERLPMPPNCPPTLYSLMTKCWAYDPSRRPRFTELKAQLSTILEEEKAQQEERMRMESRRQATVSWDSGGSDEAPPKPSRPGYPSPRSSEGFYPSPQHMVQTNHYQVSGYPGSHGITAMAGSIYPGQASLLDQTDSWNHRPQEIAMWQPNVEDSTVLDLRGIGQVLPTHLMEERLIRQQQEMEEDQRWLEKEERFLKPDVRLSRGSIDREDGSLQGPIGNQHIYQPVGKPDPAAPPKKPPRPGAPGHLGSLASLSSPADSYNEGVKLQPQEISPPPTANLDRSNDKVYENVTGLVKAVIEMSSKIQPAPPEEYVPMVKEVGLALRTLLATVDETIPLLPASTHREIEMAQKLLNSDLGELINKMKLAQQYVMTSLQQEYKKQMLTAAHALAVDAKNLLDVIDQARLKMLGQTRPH
Fibroblast growth factor 2 (Homo sapiens), sequence (P09038 whole entry, looked up): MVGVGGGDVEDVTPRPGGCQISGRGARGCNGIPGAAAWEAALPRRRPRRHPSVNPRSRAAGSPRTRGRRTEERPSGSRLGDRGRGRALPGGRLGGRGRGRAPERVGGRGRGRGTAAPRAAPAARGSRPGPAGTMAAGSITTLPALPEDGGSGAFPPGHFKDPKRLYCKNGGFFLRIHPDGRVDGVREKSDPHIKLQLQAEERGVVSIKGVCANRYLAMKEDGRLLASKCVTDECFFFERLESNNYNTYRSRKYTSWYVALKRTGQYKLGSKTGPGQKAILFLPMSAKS
Albumin (Bos taurus), sequence (P02769 whole entry, looked up): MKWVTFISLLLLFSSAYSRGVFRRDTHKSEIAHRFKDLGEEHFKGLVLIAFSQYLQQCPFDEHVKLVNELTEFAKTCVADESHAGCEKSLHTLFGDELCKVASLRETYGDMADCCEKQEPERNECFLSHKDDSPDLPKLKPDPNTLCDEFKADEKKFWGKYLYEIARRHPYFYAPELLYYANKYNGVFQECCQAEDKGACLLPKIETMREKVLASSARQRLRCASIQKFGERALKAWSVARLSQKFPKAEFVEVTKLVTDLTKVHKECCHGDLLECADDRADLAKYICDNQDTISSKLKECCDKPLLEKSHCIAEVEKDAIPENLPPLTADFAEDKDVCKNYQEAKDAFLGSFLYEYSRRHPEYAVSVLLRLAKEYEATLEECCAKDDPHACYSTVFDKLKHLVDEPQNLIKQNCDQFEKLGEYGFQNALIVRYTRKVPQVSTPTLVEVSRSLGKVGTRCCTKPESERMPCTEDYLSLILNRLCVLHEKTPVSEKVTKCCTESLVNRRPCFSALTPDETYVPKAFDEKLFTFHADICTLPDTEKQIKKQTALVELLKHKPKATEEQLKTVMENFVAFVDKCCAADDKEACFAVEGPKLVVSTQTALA
Concanavalin-A (Canavalia ensiformis), sequence (P02866 whole entry, looked up): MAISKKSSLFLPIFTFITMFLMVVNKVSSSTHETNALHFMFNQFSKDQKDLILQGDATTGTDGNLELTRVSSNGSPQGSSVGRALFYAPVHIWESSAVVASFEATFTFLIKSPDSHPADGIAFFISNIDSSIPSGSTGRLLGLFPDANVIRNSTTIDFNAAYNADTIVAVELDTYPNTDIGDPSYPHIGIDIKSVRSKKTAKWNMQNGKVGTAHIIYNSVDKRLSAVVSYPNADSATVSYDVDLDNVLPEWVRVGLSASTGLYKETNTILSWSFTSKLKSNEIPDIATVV

In the case of `C=CCN1C(=O)[C@]2(O[C@H](CCO)[C@@H]([Si](C)(C)c3ccc(OC)cc3)[C@@H]2C)c2cc(NC(=O)[C@H](C)O)ccc21`, the composite z-score was 0.851 with Albumin (Bos taurus); 0.0203 in assay [2]; -0.0666 in assay [3]; 0.56 in assay [4]; 1.39 in assay [5]; 0.371 in [6]. The composite z-score in the assay on Sam68 (KHDRBS1) was determined as 1.31; in [7], 0.174; in assay [8] it was 1.01; in assay [9] it was 1.58; in assay [10] it was 1.22; in [11], 0.937. The composite z-score turned out to be 0.762 in assay [12]; 0.222 in [13]; 0.313 in assay [14]; 0.673 in the assay on Lefty1; 0.394 in assay [16]. The composite Z-score in assay [1] was 1.31 (inactive). Besides, the figures for the z-score in assay [15] and in assay [17] were 0.388 and -0.181 (inactive), respectively.

`CN1C=C(C(=O)OCCS(C)(=O)=O)C(C(=O)OCCS(C)(=O)=O)=CC(CCCO)=CC1C1CC1` (stereo not given): the composite z-score with Albumin (Bos taurus) was 0.846; in assay [2], -0.0613; in assay [3], -0.108; in assay [4], 0.826; in assay [5] it was 0.606; in assay [6] it was -0.0075. The composite z-score was -0.0704 in the assay with Sam68 (KHDRBS1); -0.705 in [7]; 0.183 in assay [8]; 0.464 in [9]; -0.202 in [10]; 0.686 in assay [11]. The composite z-score in assay [12] was 0.901; in assay [13], 0.186; in assay [14] it was -0.275; in the assay with Lefty1 it was 0.889; in assay [16] it was 0.288. Moreover, the composite Z-score in assay [1] is -0.561 (inactive). For the same compound, the values for the z-score in [15] and in [17] were 0.664 and -0.0115 (inactive), respectively.

In the case of `CCOc1cc(C(O)C2C=CC3C(=O)N(c4ccccc4)C(=O)C3N2Nc2ccc([N+](=O)[O-])cc2)ccc1O` (stereo not given), the composite z-score with Albumin (Bos taurus) is 0.839; in [2], 0.0488; in assay [3], -0.0666; in [4], 0.865; in assay [5], 1.78; in [6], 0.502. The composite z-score with Sam68 (KHDRBS1) was 0.874; in [7], -0.136; in [8] it was 0.548; in [9] it was 0.73; in assay [10], 1.06; in assay [11], 0.106. Further, the composite z-score came to 0.0405 in assay [12]; 0.165 in [13]; 0.0474 in [14]; 0.107 in the assay with Lefty1; 0.14 in [16]. The composite Z-score in assay [1] is -0.014 (inactive). Besides, the z-score in [15] was -1.52; in [17], -0.021 (inactive).

As to `CS(=O)(=O)CCOC(=O)C1=CC(c2ccc(CO)cc2)=CC(C2CC2)N(Cc2cc3c(cc2Br)OCO3)C=C1C(=O)OCCS(C)(=O)=O` (stereo not given), the composite z-score with Albumin (Bos taurus) was 0.381; in [2], 0.143; in assay [3], -0.0902; in assay [4] it was 0.618; in assay [5], 2.29; in [6] it was 0.487. Further, the composite z-score came out at 1.3 in the assay on Sam68 (KHDRBS1); 0.37 in assay [7]; 0.927 in assay [8]; 1.92 in assay [9]; 1.21 in [10]; 0.608 in assay [11]. Further, the composite z-score is 0.896 in assay [12]; 0.678 in [13]; 0.763 in [14]; 1.09 with Lefty1; 0.953 in [16]. In addition, the composite Z-score in assay [1] was -0.0662 (inactive). Further, the z-score in assay [15] is 2.44; in assay [17], -1.51 (inactive).

Regarding `CN(C)CCCCNC(=O)[C@H]1C[C@H]2C(=O)N[C@@H](Cc3ccccc3)C(=O)N2[C@H]1c1ccc(O)cc1`, the composite z-score is 0.356 in the assay with Albumin (Bos taurus); 0.143 in [2]; -0.0684 in assay [3]; 0.158 in assay [4]; 0.538 in [5]; 0.263 in [6]. In addition, the composite z-score in the assay on Sam68 (KHDRBS1) is 1.3; in assay [7], 0.956; in assay [8], 0.863; in assay [9] it was 0.499; in assay [10], 1.16; in [11], -0.366. For the same compound, the composite z-score worked out at 0.986 in assay [12]; 1.34 in [13]; 1.64 in assay [14]; 1.31 in the assay on Lefty1; 1.2 in assay [16]. Also, the composite Z-score in assay [1] was 0.124 (inactive). The figures for the z-score in assay [15] and in [17] were -0.884 and 0.999 (inactive), respectively.

`CC(=O)C1=CCC(c2ccccc2)N(S(=O)(=O)c2ccc(C)cc2)C1` (stereo not given): the composite z-score was 0.632 in the assay with Albumin (Bos taurus); 0.101 in assay [2]; -0.0439 in assay [3]; 0.66 in [4]; 2.5 in assay [5]; 0.763 in assay [6]. Also, the composite z-score with Sam68 (KHDRBS1) worked out at 0.579; in assay [7], 0.725; in assay [8] it was 0.789; in [9], 1.8; in assay [10], 1.19; in assay [11], 0.362. Besides, the composite z-score in assay [12] is 0.757; in [13], 0.798; in assay [14] it was -0.194; with Lefty1, 0.176; in assay [16] it was 1.21. Also, the composite Z-score in assay [1] is -0.685 (inactive). Also, the figures for the z-score in [15] and in assay [17] were -1.16 and 1.6 (inactive), respectively.

As for `CC(C)(C)OC(=O)CC[C@@]1(C(=O)O)N=C(c2ccc(OCCCO)cc2)O[C@@H]1c1ccccc1N=[N+]=[N-]`, the composite z-score with Albumin (Bos taurus) is 0.933; in [2] it was 0.39; in assay [3], 0.0309; in [4], 0.72; in assay [5] it was 1.27; in [6], 0.298. In addition, the composite z-score in the assay on Sam68 (KHDRBS1) was 1.12; in assay [7] it was -0.734; in [8] it was 0.648; in assay [9], 1.5; in assay [10], 0.826; in [11], 2.08. In addition, the composite z-score in assay [12] was 0.482; in assay [13] it was 0.589; in [14], -0.349; in the assay on Lefty1 it was -0.666; in assay [16], 1.28. Moreover, in assay [1], the composite Z-score was 0.0589 (inactive). For the same compound, the z-score in assay [15] is -1.49; in assay [17], -12.1 (active).

As for `O=C1C=CC(=O)[C@@H]2CC(COc3ccccc3)=C3[C@@H](CCc4ccccc4)OB(O)C[C@@H]3[C@H]12`, the composite z-score with Albumin (Bos taurus) was -0.182; in [2] it was -0.0647; in assay [3], -0.219; in [4], -0.0292; in [5], 0.113; in assay [6], -0.17. The composite z-score in the assay with Sam68 (KHDRBS1) is 0.359; in assay [7], 0.299; in [8], 0.238; in assay [9], 0.346; in assay [10], 0.273; in [11] it was -0.0461. For the same compound, the composite z-score was -0.0249 in [12]; 1.08 in [13]; 0.45 in assay [14]; 0.411 in the assay with Lefty1; -0.158 in [16]. Further, the composite Z-score in assay [1] is 0.155 (inactive). In addition, the results for the z-score in assay [15] and in [17] were -1.59 and -3.18 (inactive), respectively.

Turning to `COc1ccc([Si](C)(C)[C@H]2[C@H](CCn3cc([C@H](O)c4ccccc4)nn3)O[C@@]3(C(=O)N(Cc4cccc(N5CCC5=O)c4)c4ccccc43)[C@@H]2C)cc1`, the composite z-score is 0.31 with Albumin (Bos taurus); -0.219 in assay [2]; -0.245 in [3]; 0.115 in [4]; 1.12 in assay [5]; -0.166 in assay [6]. Besides, the composite z-score is 0.316 in the assay with Sam68 (KHDRBS1); 0.317 in [7]; 0.47 in assay [8]; 0.396 in assay [9]; 0.302 in assay [10]; -0.0817 in assay [11]. Further, the composite z-score worked out at 0.435 in [12]; 1.34 in assay [13]; 1.54 in assay [14]; 0.811 in the assay with Lefty1; 0.219 in assay [16]. Besides, the composite Z-score in assay [1] was -0.0916 (inactive). Besides, the results for the z-score in assay [15] and in [17] were 2.35 and -0.719 (inactive), respectively.

The values above are taken from PubChem BioAssay.
